Test results: PMC9911399, “Two distinct binding modes provide the RNA-binding protein RbFox with extraordinary sequence specificity”
Positions count from the first letter of the chain named. Over roughly 16,000 sequences, “ka relative to ugcaugu” has its median near 0.0091; the highest 2% begin near 0.032. For the sample, the highest values were picked, then their nearest neighbours and some sequences at random.

T1: RBFOX1 RRM (Homo sapiens, UniProt Q9NWB1 109-208)
T1 sequence: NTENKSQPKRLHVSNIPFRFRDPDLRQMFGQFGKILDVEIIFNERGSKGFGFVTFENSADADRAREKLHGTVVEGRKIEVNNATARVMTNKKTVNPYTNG

B1: CAUUGUG (DNA:RNA)
RNA: GGGAGACCGGAAUUCAGAUUGUCCCAUUGUGUUAAAUCCCGUCGUAGCCACCA
DNA 1: CAATCTGAATTCCGGTCTCCC
DNA 2: TGGTGGCTACGACGGGATT
B2: GGUCGAG (DNA:RNA)
RNA: B1 RNA with C25G, A26G, U28C, U30A
DNA 1: CAATCTGAATTCCGGTCTCCC
DNA 2: TGGTGGCTACGACGGGATT
B3: AGGUCCC (DNA:RNA)
RNA: B1 RNA with C25A, A26G, U27G, G29C, U30C, G31C
DNA 1: CAATCTGAATTCCGGTCTCCC
DNA 2: TGGTGGCTACGACGGGATT
B4: UGUUUUU (DNA:RNA)
RNA: B1 RNA with C25U, A26G, G29U, G31U
DNA 1: CAATCTGAATTCCGGTCTCCC
DNA 2: TGGTGGCTACGACGGGATT
B5: UGUCGUU (DNA:RNA)
RNA: B1 RNA with C25U, A26G, U28C, G31U
DNA 1: CAATCTGAATTCCGGTCTCCC
DNA 2: TGGTGGCTACGACGGGATT
B6: UGUUUGA (DNA:RNA)
RNA: B1 RNA with C25U, A26G, G29U, U30G, G31A
DNA 1: CAATCTGAATTCCGGTCTCCC
DNA 2: TGGTGGCTACGACGGGATT
B7: CUGUGUU (DNA:RNA)
RNA: B1 RNA with A26U, U27G, G31U
DNA 1: CAATCTGAATTCCGGTCTCCC
DNA 2: TGGTGGCTACGACGGGATT
B8: UGUGUGU (DNA:RNA)
RNA: B1 RNA with C25U, A26G, U28G, G29U, U30G, G31U
DNA 1: CAATCTGAATTCCGGTCTCCC
DNA 2: TGGTGGCTACGACGGGATT
B9: CCUGCUG (DNA:RNA)
RNA: B1 RNA with A26C, U28G, G29C
DNA 1: CAATCTGAATTCCGGTCTCCC
DNA 2: TGGTGGCTACGACGGGATT
B10: UGUGUUU (DNA:RNA)
RNA: B1 RNA with C25U, A26G, U28G, G29U, G31U
DNA 1: CAATCTGAATTCCGGTCTCCC
DNA 2: TGGTGGCTACGACGGGATT
B11: CGUUUGA (DNA:RNA)
RNA: B1 RNA with A26G, G29U, U30G, G31A
DNA 1: CAATCTGAATTCCGGTCTCCC
DNA 2: TGGTGGCTACGACGGGATT
B12: UGUGUUG (DNA:RNA)
RNA: B1 RNA with C25U, A26G, U28G, G29U
DNA 1: CAATCTGAATTCCGGTCTCCC
DNA 2: TGGTGGCTACGACGGGATT
B13: UGUUAAA (DNA:RNA)
RNA: B1 RNA with C25U, A26G, G29A, U30A, G31A
DNA 1: CAATCTGAATTCCGGTCTCCC
DNA 2: TGGTGGCTACGACGGGATT
B14: UGUUUGU (DNA:RNA)
RNA: B1 RNA with C25U, A26G, G29U, U30G, G31U
DNA 1: CAATCTGAATTCCGGTCTCCC
DNA 2: TGGTGGCTACGACGGGATT
B15: UGCUGUG (DNA:RNA)
RNA: B1 RNA with C25U, A26G, U27C
DNA 1: CAATCTGAATTCCGGTCTCCC
DNA 2: TGGTGGCTACGACGGGATT
B16: CAGCUCA (DNA:RNA)
RNA: B1 RNA with U27G, U28C, G29U, U30C, G31A
DNA 1: CAATCTGAATTCCGGTCTCCC
DNA 2: TGGTGGCTACGACGGGATT
B17: GUAUCUG (DNA:RNA)
RNA: B1 RNA with C25G, A26U, U27A, G29C
DNA 1: CAATCTGAATTCCGGTCTCCC
DNA 2: TGGTGGCTACGACGGGATT
B18: AAUGCCC (DNA:RNA)
RNA: B1 RNA with C25A, U28G, G29C, U30C, G31C
DNA 1: CAATCTGAATTCCGGTCTCCC
DNA 2: TGGTGGCTACGACGGGATT
B19: UGAACGA (DNA:RNA)
RNA: GGGAGACCGGAAUUCAGAUUGUCCUGAACGAUUAAAUCCCGUCGUAGCCACCA
DNA 1: CAATCTGAATTCCGGTCTCCC
DNA 2: TGGTGGCTACGACGGGATT
B20: CUAGAGG (DNA:RNA)
RNA: B1 RNA with A26U, U27A, U28G, G29A, U30G
DNA 1: CAATCTGAATTCCGGTCTCCC
DNA 2: TGGTGGCTACGACGGGATT

target: T1, RBFOX1 RRM; experiment: EMSA; HiTS-Eq, 1 nM pool, 10 min; buffer printed only for the single-RNA assays: 10 mM Tris pH 7.5, 150 mM NaCl, 3.4 mM EDTA, 0.001% NP-40, 30 C; details: tags: His6 N-terminal (pET28a); label: 5' 32P
How it was run: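 A pool of RNA with 7 randomized nucleotides, 5′-radiolabelled and with DNA-annealed flanks, was equilibrated at 1 nM for 10 min in 50 µL with purified RbFox RRM, wild type or mutant, across increasing protein concentrations. Free RNA was separated by 8% native PAGE, excised, reverse-transcribed, barcoded by PCR and sequenced. Relative association constants were obtained from read-count changes of each RNA species versus the control reaction and normalised to the cognate motif.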

Row | Binder | binding signal
1 | B1 | 0.0157 KA relative to UGCAUGU
2 | B2 | 0.0142 KA relative to UGCAUGU
3 | B3 | 0.00339 KA relative to UGCAUGU
4 | B4 | 0.0221 KA relative to UGCAUGU
5 | B5 | 0.021 KA relative to UGCAUGU
6 | B6 | 0.0341 KA relative to UGCAUGU
7 | B7 | 0.0207 KA relative to UGCAUGU
8 | B8 | 0.0346 KA relative to UGCAUGU
9 | B9 | 0.0192 KA relative to UGCAUGU
10 | B10 | 0.0186 KA relative to UGCAUGU
11 | B11 | 0.0182 KA relative to UGCAUGU
12 | B12 | 0.0299 KA relative to UGCAUGU
13 | B13 | 0.0109 KA relative to UGCAUGU
14 | B14 | 0.0434 KA relative to UGCAUGU
15 | B15 | 0.0347 KA relative to UGCAUGU
16 | B16 | 0.00282 KA relative to UGCAUGU
17 | B17 | 0.015 KA relative to UGCAUGU
18 | B18 | 0.00474 KA relative to UGCAUGU
19 | B19 | 0.0199 KA relative to UGCAUGU
20 | B20 | 0.00494 KA relative to UGCAUGU
